Screening results: PubChem BioAssay, National Center for Advancing Translational Sciences (NCATS)
MARV entry inh = qHTS for inhibitors of binding or entry into cells for Marburg Virus | Marburg virus pseudotyped entry inhibition, cell reporter | Potency, µM (highest dose often 37.8 µM), without a hit: at the top dose activity change, negative = inhibition, actives largely listed as inhibitors | hit rate 1.8% among 300,000 | AID 540276, 2011; calls by dose curve; tested in HEK293 cells; further: potency means the concentration at half of the fitted maximal effect; on the % scale 0 is the no-effect control and ±100 the full control effect
Shiga toxin inh = A qHTS for Small Molecule Inhibitors of Shiga Toxin; hit rate 9.2% among 290,000; Vero cells, Shiga toxin protein synthesis inhibition reporter; inhibition, % at 38.7 µM; in the data active means inhibition mostly above about 28%, no sharp cut-off; inactive means mostly below about 43%; further: 0% is about no effect
Cycloheximide cs = Cycloheximide Counterscreen for Small Molecule Inhibitors of Shiga Toxin. max response, %. hit rate 12% among 300,000. cell reporter, cycloheximide protein synthesis inhibition counterscreen; in the data active means max response mostly above about 13%, no sharp cut-off; inactive means mostly below about 14%; further: read at 38.3 µM for the half of the compounds with a filed dose; 0% is about no effect
Pf growth 48h = Primary qHTS for delayed death inhibitors of the malarial parasite plastid, 48 hour incubation | AID 504832, 2011 | P. falciparum luciferase growth in erythrocytes, 48 h | Potency, µM (top dose mostly 28.7 µM), without a hit: at the top dose activity change, negative = inhibition, most hits filed as inhibitors | hit rate 5.9% among 310,000; further: potency means the concentration at half of the fitted maximal effect; on the % scale 0 is the no-effect control and ±100 the full control effect
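Erythrocytes infected with P. falciparum carrying an integrated firefly luciferase reporter (2% hematocrit, 0.1% parasitemia final) were exposed to compounds in RPMI 1640 with 0.5% Albumax at 37 C, 5% CO2. Growth inhibition was scored as reduced luminescence.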
Pf growth 96h = Primary qHTS for delayed death inhibitors of the malarial parasite plastid, 96 hour incubation | AID 504834, 2011 | hit rate 6.9% among 320,000 | Potency, µM (top dose mostly 28.7 µM), inactives show at the highest dose activity change, negative = inhibition, usual class: inhibitors | P. falciparum luciferase reporter growth, 96 h; further: potency means the concentration at half of the fitted maximal effect; on the % scale 0 is the no-effect control and ±100 the full control effect
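Parasite growth measured via integrated firefly luciferase reporter in P. falciparum. Infected erythrocytes at 2% hematocrit, 0.05% parasitemia final were treated 96 hours at 37 C under 5% CO2, and luminescence was read.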
LASV entry inh = qHTS for Inhibitors of binding or entry into cells for Lassa Virus; AID 540256, 2011; Lassa virus pseudotype entry inhibition, cell reporter; Potency, µM (titrated, usually from 37.9 µM), without a hit: top-dose activity change, negative = inhibition, hits mostly inhibitors; hit rate 1.2% among 300,000; calls by dose curve; tested in HEK293 cells; further: potency means the concentration at half of the fitted maximal effect; on the % scale 0 is the no-effect control and ±100 the full control effect; nearly all actives have a fitted effect of over 50% in size
* hit, by the source's call; i = inactive; ? = inconclusive; · = not tested or not shown; [ ] = dose if it differs, or a comment. This is a sample that favours compounds with a hit; in the whole collection about 19% have one here. Unless noted, the call rests on the fitted dose curve; in most records, active means well fitted inhibition curve with a large enough effect; inconclusive means small, poorly fitted or top-dose-only effect, or another doubt; inactive means no such curve, though single readings can be large or run the other way.

SMILES	MARV entry inh	Shiga toxin inh	Cycloheximide cs	Pf growth 48h	Pf growth 96h	LASV entry inh
CCCN1CCCc2cc(CN(CCCN3CCOCC3)C(=O)Nc3ccc(OCC)cc3)ccc21	?	-14	5	·	5.9µM*	?
COc1cc(C(=O)N2CCC(C(N)=O)CC2)ccc1OCc1c(C)noc1C	0%[46.1 µM]	·	·	·	·	7%[46.1 µM]
O=C(Nc1ccccc1)Nc1ccc(Br)cc1F	-9%	110*	31*	101%	0.37µM*	?
N#CCN1CCN(CC(=O)Nc2ccc(OCc3ccccc3)cc2)CC1	?	-22	23*	19%	?	25%
COCCNC(=O)c1ccc(CN2CCC(Cc3ccccc3)CC2)cc1	-3%	-11	-3	-12%	?	0%
CCOC(=O)c1cc(-c2ccccc2)sc1NC(=O)CN1C(=O)c2ccccc2C1=O	-3%	·	·	·	·	0%
CN1CCc2c(sc3nc(NN)n(Cc4ccccc4)c(=O)c23)C1	?	-3	8	3.7µM*	2.1µM*	-2%[46.1 µM]
N/C(=N\OC(=O)Oc1ccccc1)c1cccc([N+](=O)[O-])c1	4%	-7	7	7%	26%	2%
CCOC(=O)N/N=C/c1ccccc1F	?	83*	33*	104%	264%	12%
CCOC(=O)c1ccccc1NC(=O)COC(=O)CCNS(=O)(=O)c1ccc(C)c(C)c1	7%	·	·	-17%	2%	3%
CCn1c2ccc(OC)cc2c2nc3ccccc3nc21	18%	11	5	?	i	13%
Cc1[nH]c2ccc(C(=O)OC(C)C(=O)N(C)c3ccccc3)cc2c1C (stereo unspecified)	14%	·	·	?	?	5µM*
CC(/C=C/c1ccc2c(c1)OCO2)=N/NC(=O)C1COc2ccccc2O1 (stereo unspecified)	3%	9	6	?	-9%	?
CCCCn1c(N)c(N(CC(C)C)C(=O)CSCc2ccc(Cl)c(Cl)c2)c(=O)[nH]c1=O	?	·	·	12µM*	?	?
Cc1cc(C)c(C(=O)COC(=O)Cn2cnnn2)cc1C	6%	-16	-1	7%	-17%	-11%
CC1CCN(C(=O)c2ccc([N+](=O)[O-])o2)CC1	1%[46.1 µM]	-5	-2	?	-67%	7%
CCCNC(=S)NNC(=O)c1cccs1	8%[46.1 µM]	-6	2	26%	7%	4%[46.1 µM]
O=C(NCc1nc2ccccc2[nH]1)c1cccs1	·	14	23*	37%	25%	·
COc1cccc(C(=O)N2CCN(c3ncccn3)CC2)c1	-3%	-6	-3	6%	0%	0%
CCCCc1ccc(Nc2nc(CCC)cc(=O)[nH]2)cc1	-21%	-10	-1	10µM*	·	?
Cc1ccc([N+](=O)[O-])cc1NC(=S)NCCc1ccccc1	·	-5	2	-14%	13µM*	·
Cc1nn(CCC(=O)Nc2cccc(C#N)c2)c(C)c1S(=O)(=O)N1CCC(C)CC1	·	·	·	·	·	3%[46.1 µM]
COc1ccc(C(=O)NNC(=O)c2ccncc2)cc1[N+](=O)[O-]	?	-12	-6	4%	-10%	-6%[46.1 µM]
CCn1c(COc2ccccc2)nnc1SCC(=O)NC1CCCCC1	?	23	5	2.9µM*	-16%	-18%
Nc1c(-c2ccc(Cl)cc2)cnc2c(-c3ccc(F)cc3)cnn12	·	88*	34*	195%	302%	·
SMILES	MARV entry inh	Shiga toxin inh	Cycloheximide cs	Pf growth 48h	Pf growth 96h	LASV entry inh
CCc1cc(C)cc(OCCNC(=O)c2cncc(Br)c2)c1	?	-7	2	·	?	-10%
COc1ccc(CNc2nc3ccccc3n2C)c(OC)c1	-23%	82*	40*	139%	101%	-27%
O=C(NC(=S)Nc1ccccc1N1CCCCC1)c1ccc(F)cc1Cl	?	4	2	12µM*	?	-8%
NC(=O)CSc1nc(-c2ccccc2Cl)ns1	?	19*	45*	129%	-1%	?
CCc1ccc(N2CC(C(=O)OCc3csc(CC(=O)Nc4ccccc4C)n3)CC2=O)cc1 (stereo unspecified)	·	·	·	-14%	24%	·
CCCc1cc(=O)oc2c(C)c(OCC(=O)NC3CCN(Cc4ccccc4)CC3)ccc12	·	-14	7	?	13µM*	·
CCCCn1c(N)c(N(CCC(C)C)C(=O)COC(=O)Cc2ccc(Cl)cc2)c(=O)[nH]c1=O	13µM*	·	·	·	·	?
CN1C(=O)C(C)(C)c2cc(S(=O)(=O)NCC3CCC(C(=O)NCc4ccc(F)cc4)CC3)ccc21 (stereo unspecified)	12%[46.1 µM]	2	2	-22%	?	23%[46.1 µM]
C=CCN(CC=C)S(=O)(=O)c1ccc2nc(NC(=O)C(C)C)sc2c1	?	-10	-1	?	·	?
c1ccc(-c2nc(-c3ccco3)n3ccccc23)cc1	?	2	2	0%	-7%	-6%
O=C(Nc1ccc(F)cc1)c1ccc2[nH]c(=O)c(=O)[nH]c2c1	·	6	1	22%	6%	·
CCOC(=O)c1cc(-c2ccccc2)sc1NC(=S)Nc1cc(C)ccn1	-14%	-22	-2	?	13µM*	9%
COc1cccc(/C=N/Nc2nc3ccccc3[nH]2)c1O	·	94*	52*	?	2.3µM*	·
CCOC(=O)C1=C(N)OC2=C(C(=O)CCC2)C12C(=O)N(C)c1ccccc12 (stereo unspecified)	8%	-3	-2	12%	21%	-22%
Cc1nc(C)c(NC(=O)N2CCc3ccccc32)cc1NC(=O)N1CCc2ccccc21	-18%[46.1 µM]	3	-3	?	·	4%
COc1ccc(NC(=O)c2cccc(NC(=O)c3ccccc3)c2)cc1	·	25	18*	-6%	1%	·
CCOC(=O)CNC(=O)CSc1ncnc2c1cnn2-c1ccc(C)cc1	?	-4	0	15%	8.3µM*	?
Cc1ccc(C(=O)OC(C)C(=O)N(C)C2CCCCC2)cc1S(=O)(=O)N1CCCCC1 (stereo unspecified)	·	·	·	12µM*	?	·
COc1cccc(NC(=O)CSc2nc(C3CC3)nc3ccccc23)c1	-19%[46.1 µM]	-7	-1	?	?	?
Cc1cc(Br)ccc1NC(=O)CN1C(=O)CCC1=O	-2%	17	-2	-2%	·	-2%
Nc1nnc(SCC(=O)Nc2ccccc2)s1	5%	8	10*	0%	35%	24%
